Results: PubChem BioAssay AID1211 (NMMLSC, 2008)
Active and inactive are the calls of the source. No rule for the calls is given here.

Biological target: Estrogen receptor (Homo sapiens) (UniProt P03372)
Assay: displacement of fluorescent estrogen from ERalpha – cell-based, Cos7 ERalpha-GFP, flow cytometry, primary screen (AID 1211);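 also: 0% = DMSO vehicle wells and 100% = no E2-Alexa633 signal left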
Settings: fluorescent ligand competition, stronger effect = higher value

Estrogen receptor (Homo sapiens), sequence (P03372 whole entry, looked up): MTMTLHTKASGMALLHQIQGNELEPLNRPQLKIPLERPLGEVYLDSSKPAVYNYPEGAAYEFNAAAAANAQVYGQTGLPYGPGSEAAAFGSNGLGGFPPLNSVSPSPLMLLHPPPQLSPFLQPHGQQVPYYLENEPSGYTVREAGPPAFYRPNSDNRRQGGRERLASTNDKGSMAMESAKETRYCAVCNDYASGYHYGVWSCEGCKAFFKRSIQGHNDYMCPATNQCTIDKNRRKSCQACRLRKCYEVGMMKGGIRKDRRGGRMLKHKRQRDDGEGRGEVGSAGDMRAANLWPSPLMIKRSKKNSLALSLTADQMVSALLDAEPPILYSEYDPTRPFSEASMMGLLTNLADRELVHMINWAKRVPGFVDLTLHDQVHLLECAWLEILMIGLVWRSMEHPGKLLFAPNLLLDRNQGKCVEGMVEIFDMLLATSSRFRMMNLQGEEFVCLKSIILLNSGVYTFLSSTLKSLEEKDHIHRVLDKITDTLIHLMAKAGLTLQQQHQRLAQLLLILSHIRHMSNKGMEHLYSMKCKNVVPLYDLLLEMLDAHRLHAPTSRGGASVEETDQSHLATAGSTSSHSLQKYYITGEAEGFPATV

SMILES | inhibition of ligand binding (at 10 µM) | inhibition of ligand binding (binding inhibition, at 0.1 µM) [%]
COc1cccc(-c2nnc(NC(=O)Cc3cccs3)s2)c1 | 52% (inactive) | 20
CCC(=O)Oc1ccc(C(CC)C(CC)c2ccc(OC(=O)CC)cc2)cc1 (stereo not drawn) | 80% (active) | 89
CCCc1nnc2n1N=C(c1ccc(-c3cc(Cl)ccc3Cl)o1)CS2 | 47% (inactive) | 27
CN(C)CC(=O)N1c2ccccc2CCc2ccc(NC(=O)c3ccc(N)cc3)cc21 | 44% (inactive) | 41
CCc1nc2sc3ccccc3c(=O)c2c(=O)n1Cc1ccco1 | 0% (inactive) | 23
Cc1ccnc(NS(=O)(=O)c2ccc(NC(=O)Cc3cccs3)cc2)n1 | 31% (inactive) | 63
CC(=O)Nc1ccc(N=Cc2nc(-c3ccc(C)cc3)oc2O)cc1 | 29% (inactive) | 60
CCOC(=O)c1sc(NC(=O)c2ccc3ncsc3c2)nc1C | 33% (inactive) | 36
O=C1Nc2ccccc2SC(c2ccccc2)C1O (stereo not drawn) | 26% (inactive) | 46
Cc1noc(C)c1COC(=O)c1cc2c3ccccc3n(C)c2s1 | 41% (inactive) | 33
CCn1c(=NC(=O)c2ccc(N3C(=O)CCC3=O)cc2)sc2c(OC)ccc(OC)c21 | 66% (active) | 32
CCn1c(SCC(=O)Nc2ccc3c(c2)oc2ccccc23)nnc1-c1ccc(N)cc1 | 44% (inactive) | 10
CCOC(=O)c1c(/N=C/c2ccc(O)cc2O)sc2c1CCC2 | 58% (inactive) | 42
COc1ccc2c(c1)c(=O)oc1cc(OCC(=O)N3CCC(C)CC3)ccc12 | 0% (inactive) | 26
CC(=O)Nc1ccc2[nH]c(C)cc(=O)c2c1 | 27% (inactive) | 19
Cc1ccc(C(=O)ONc2ccc(N=NC(=O)c3ccccc3O)cc2)cc1 | 39% (inactive) | 37
COc1cc(/C=C2\OC(=O)c3c(OC)cccc32)ccc1O | 24% (inactive) | 28
COc1ccc(NC(=O)CN(c2ccccc2)S(=O)(=O)N(C)C)cc1OC | 16% (inactive) | 16
O=Cc1cn(-c2ccccc2)nc1-c1cc2c(ccc3ccccc32)oc1=O | 40% (inactive) | 55
Cc1ccc(OCCN2CCN(CC(O)Cn3c4ccccc4c4ccccc43)CC2)cc1 (stereo not drawn) | 37% (inactive) | 33
Nc1ccc2nc(-c3cc(Cl)c(N)c(Cl)c3)[nH]c2c1 | 18% (inactive) | 6
COc1ccc2c(c1)[nH]c1c(=O)n(N)cnc12 | 55% (inactive) | 20
Cc1ccc(S(=O)(=O)Cc2ccc(C(=O)N3CCc4ccccc4C3)o2)cc1 | 54% (inactive) | 57
CN(/N=C/c1cccnc1)c1cnn(-c2ccc(F)c(Cl)c2)c(=O)c1Cl | 24% (inactive) | 15
Oc1c(Cl)cc(Cl)cc1Sc1cc(Cl)cc(Cl)c1O | 37% (inactive) | 28

SMILES | inhibition of ligand binding (at 10 µM) | inhibition of ligand binding (binding inhibition, at 0.1 µM) [%]
Nc1ccc2nc(-c3ccc(N)c(Cl)c3)[nH]c2c1 | 31% (inactive) | 12
Cc1cccc2cc(C(c3nnnn3C(C)(C)C)N(Cc3ccco3)CC3CCCO3)c(=O)[nH]c12 (stereo not drawn) | 31% (inactive) | 7
O=C(NCc1ccco1)c1cc2ccc(O)cc2oc1=O | 5% (inactive) | 46
CCOc1ccccc1C1C(C#N)=C(N)Nc2onc(-c3ccccc3)c21 (stereo not drawn) | 9% (inactive) | 20
Cc1ccc(C(=O)NCC(=O)OCC(=O)c2c(N)n(C)c(=O)n(C)c2=O)s1 | 14% (inactive) | 5
CC(=O)Nc1ccc(OC(=O)CC2SC(=O)NC2=O)cc1 (stereo not drawn) | 51% (inactive) | 60
Cc1cnc(C(=O)OCC(=O)c2csc(N3CCCCC3)n2)cn1 | 17% (inactive) | 63
COC(=O)c1c(-c2ccncc2)csc1NC(=O)c1ccoc1C | 41% (inactive) | 25
O=c1nc2s/c(=C\c3ccco3)c(=O)n2nc1Cc1ccc(F)cc1 | 32% (inactive) | 61
CN=c1scc(C)n1/N=C/c1ccc(O)cc1O | 0% (inactive) | 3
COc1ccc(NC(=O)C(NC(=O)c2ccc(=O)[nH]c2)c2ccc(C)cc2)cc1 (stereo not drawn) | 4% (inactive) | 13
Cn1c(SCc2cc(=O)n3cc(Br)ccc3n2)nnc1C1COc2ccccc2O1 (stereo not drawn) | 19% (inactive) | 27
NS(=O)(=O)c1ccc2c(c1)C1C=CCC1C(C1CC=CCC1)N2 (stereo not drawn) | 69% (active) | 17
O=c1oc2c(O)c(O)cc3c(=O)oc4c(O)c(O)cc1c4c23 | 0% (inactive) | 4
Nc1ccc2oc(-c3ccccc3Cl)cc(=O)c2c1O | 46% (inactive) | 30
O=c1cc(O)c2c(=O)n(-c3ccccc3)c3c(c2o1)CCCCCC3 | 31% (inactive) | 1
Cc1oc2cc(O)ccc2c(=O)c1Oc1ccccc1 | 58% (active) | 93
COc1ccc(C2Nc3ccccc3C(=O)N2c2ccccc2)cc1Cn1cc([N+](=O)[O-])cn1 (stereo not drawn) | 29% (inactive) | 12
Cc1ccccc1Nc1nnc(SCC(=O)NC(=O)NCc2ccco2)s1 | 63% (inactive) | 50
Cc1ccc(C)c(SCC(=O)OCC(=O)c2ccco2)c1 | 0% (inactive) | 28
COc1ccc(C2Nc3ccccc3C(=O)N2c2ccccc2)cc1COc1ccccn1 (stereo not drawn) | 17% (inactive) | 58
Cc1cc(-c2nnc3sc(-c4ccc(Cl)cc4Cl)nn23)n[nH]1 | 27% (inactive) | 53
O=C(Cn1c(=O)n(Cc2ccco2)c(=O)c2c3c(sc21)CCCCC3)Nc1ccccc1 | 51% (inactive) | 39
Oc1ccc(-c2nc(-c3ccc(O)c(O)c3)cs2)cc1 | 68% (active) | 39
